The entries come from a sample that favours hits as a whole.
IDE exosite FP – exo-site inhibitors of human IDE, primary screen, biochemical, fluorescence anisotropy, probe displacement. Insulin-degrading enzyme (Homo sapiens), P14735. purified IDE, FL-6b probe fluorescence polarization; stronger effect = lower value. z-score at 20 µM. actives 6.3% (n = 17,000). AID 1259349, 2017;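 active = z-score of -3 or lower, meaning strong loss of probe binding signal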;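 also: His-tagged human IDE residues 42-1019 made in E. coli with 30 nM FL-6b probe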
Active calls of the source: *; ! = a repeat was not active.

SMILES	IDE exosite FP
CO[C@@H]1CN(C)C(=O)c2cc(NC(=O)Nc3cc(F)ccc3F)ccc2OC[C@H](C)NC[C@H]1C	2.2
Cn1cnc(S(=O)(=O)N2CCCCN3[C@@H](CO)[C@H](c4ccc(-c5ccccc5F)cc4)[C@@H]3C2)c1	0.11
O=C(NCC[C@@H]1CC[C@H](NC(=O)c2ccncc2)[C@@H](CO)O1)Nc1ccc(Cl)cc1	3.3
CCS(=O)(=O)N1CC(=O)N2[C@H](CO)[C@@H](c3ccc(-c4ccccc4C)cc3)[C@@H]2C1	-16*
COc1ccccc1-c1ccc([C@H]2[C@@H](C#N)N(C(=O)CN(C)C)[C@@H]2CO)cc1	-4.2*
COCC(=O)N1CCCCN2[C@@H](CO)[C@H](c3ccc(-c4ccc(F)cc4)cc3)[C@@H]2C1	2.1
N#C[C@H]1[C@@H](c2ccc(-c3ccccc3F)cc2)[C@H](CO)N1C(=O)Cc1ccccc1	0.56
O=C(NC[C@@H]1[C@H](c2ccccc2)[C@@H](CO)N1CC1CCCC1)c1cccnc1	1.8
C[C@@H]1CC=CC[C@H](c2ccccc2)NC(=O)[C@H](C)N(C)C(=O)c2ccccc2O1 (mixture of isomers)	0.44
Cc1ccc(S(=O)(=O)N2C[C@@H]3N[C@H](C2)C3c2ccc(/C=C/c3ccccc3)cc2)cc1 (stereo partly drawn)	4.2
O=C(C1CCC1)N1CC(=O)N2[C@@H](CO)[C@H](c3ccc(-c4ccccc4F)cc3)[C@@H]2C1	-0.8
CCCC#Cc1ccc([C@H]2[C@@H](CO)N3CCCCN(Cc4cncnc4)C[C@H]23)cc1	-1.8
c1ccc(-c2ccc([C@H]3[C@H]4CNC[C@@H]3N4Cc3cc(-c4ccccc4)on3)cc2)cc1	0.12
N#C[C@@H]1[C@@H](c2ccc(-c3ccncc3)cc2)[C@@H](CO)N1C(=O)C1CCCC1	1.3
C[C@H]1CCc2cnnn2COCCNC1=O	1.4
O=C1CN(Cc2ccccc2)C[C@H]2[C@H](c3ccc(-c4ccccc4F)cc3)[C@H](CO)N12	-1.1
CCS(=O)(=O)N1CCCCN2[C@H](CO)[C@@H](c3ccc(C#Cc4ccccc4OC)cc3)[C@@H]2C1	-11*
O=S(=O)(Cc1ccccc1)N1CCCCN2[C@H](CO)[C@@H](c3ccc(-c4ccccc4)cc3)[C@@H]2C1	0.82
CC(C)C#Cc1ccc([C@H]2[C@H]3CN(C(=O)c4ccc(F)cc4)CCCCN3[C@H]2CO)cc1	2.6
COc1cccc(CN2CC3(CCN(S(C)(=O)=O)CC3)c3c(n(C)c4cc(OC)ccc34)[C@@H]2CO)c1	-2.5
OC[C@H]1[C@H](c2ccc(C#CC3CCCC3)cc2)[C@@H]2CN(CCC(F)(F)F)CCCCN12	4.3
COc1ccccc1S(=O)(=O)N1C[C@@H]2N[C@H](C1)C2c1ccc(-c2ccccc2C)cc1 (stereo partly drawn)	-7.9*!
CN(C[C@H]1N[C@H](CO)[C@H]1c1ccc(-c2cccc(F)c2)cc1)S(C)(=O)=O	4.7
CCS(=O)(=O)N1CC(=O)N2[C@H](CO)[C@@H](c3ccc(C#Cc4ccc(F)cc4)cc3)[C@H]2C1	0.79
O=C(c1cccc(F)c1)N1CC(=O)N2[C@@H](CO)[C@@H](c3ccc(-c4cccnc4)cc3)[C@@H]2C1	3.3
SMILES	IDE exosite FP
COc1cccc(C#Cc2ccc([C@@H]3[C@@H](CO)N4C(=O)CN(C(=O)Cc5cccnc5)C[C@@H]34)cc2)c1	-1.4
Cc1ccc(CN2CC(=O)N3[C@@H](CO)[C@H](c4ccc(-c5cccnc5)cc4)[C@@H]3C2)cc1	-3.1*
CCC(=O)N1[C@H](CN(C)C(C)=O)[C@@H](c2ccc(-c3ccccc3)cc2)[C@@H]1CO	1.9
CN1CCCCN2[C@H](C1)[C@H](c1ccc(-c3cccnc3)cc1)[C@@H]2CO	-1.2
O=C1CCC(=O)N[C@@H](c2ccccc2)C/C=C\CCN1	-0.77
Cc1ccc(S(=O)(=O)N2C[C@@H]3N[C@H](C2)C3c2ccc(-c3ccc(C(=O)N(C)C)cc3)cc2)cc1 (stereo partly drawn)	1.1
CCC(=O)N1CCCCN2[C@H](C1)[C@H](c1ccc(-c3ccc(F)cc3)cc1)[C@@H]2CO	1.5
O=C(NC1CCCC1)N1CC(=O)N2[C@H](CO)[C@@H](c3ccc(-c4ccc(F)cc4)cc3)[C@H]2C1	2.4
Cc1cccc(-c2ccc([C@@H]3[C@H]4CN(S(=O)(=O)c5cccs5)CCCCN4[C@H]3CO)cc2)c1	0.55
O=C(Nc1cccc(F)c1)N1CCCCN2[C@H](CO)[C@H](c3ccc(C#Cc4cccnc4)cc3)[C@@H]2C1	-1.6
COCC#Cc1ccc([C@@H]2[C@H]3CN(C(=O)Nc4ccc(F)cc4)CC(=O)N3[C@H]2CO)cc1	3.2
COCC(=O)N1CCCCN2[C@@H](CO)[C@@H](c3ccc(-c4ccc(C)cc4)cc3)[C@@H]2C1	0.039
O=C1CNC[C@H]2[C@H](c3ccc(C4=CCCC4)cc3)[C@H](CO)N12	1.8
CN1C(=O)c2cc(NS(=O)(=O)c3cccc(F)c3)ccc2OC[C@H]2O[C@@H](CC(=O)N3CCc4ccccc4C3)CC[C@H]21	-0.95
O=C(Nc1ccccc1)N1CCCCN2[C@H](CO)[C@H](c3ccc(C#Cc4ccccn4)cc3)[C@H]2C1	-2.4
COc1cccc(-c2ccc([C@@H]3[C@@H](CO)N(C(=O)Cc4ccccc4)[C@H]3C#N)cc2)c1	3.6
CC(C)[C@@H]1CCc2cnnn2COC[C@H](Cc2ccccc2)NC1=O	-0.78
O=C(Nc1cccc(F)c1)N1CC(=O)N2[C@H](CO)[C@H](c3ccc(-c4ccccc4F)cc3)[C@H]2C1	-2.6
CN(C)C(=O)c1cccc(-c2ccc([C@@H]3[C@H](CO)N4CCCCN(C(=O)C5CCC5)C[C@@H]34)cc2)c1	3.9
C[C@H](CO)N1C[C@H](C)[C@@H](CN(C)C(=O)Nc2cccc(Cl)c2Cl)OCc2ccccc2-c2ccccc2C1=O	1.2
COc1ccccc1C#Cc1ccc([C@H]2[C@@H](CO)N3CCCCN(S(C)(=O)=O)C[C@@H]23)cc1	-10*
COc1cccc(-c2ccc([C@@H]3[C@H](C#N)N(C(=O)c4ccccn4)[C@H]3CO)cc2)c1	-0.56
CCC(=O)N1[C@H](CO)[C@@H](c2ccccc2)C12CN(C(=O)c1ccncc1)C2	1.2
COc1cccc(C#Cc2ccc([C@@H]3[C@H](CO)N4C(=O)CN(C(=O)Cc5ccccc5)C[C@@H]34)cc2)c1	-0.78
Cc1cccc(-c2ccc([C@@H]3[C@@H](CO)N4CCCCN(C(=O)c5cccnc5)C[C@H]34)cc2)c1	-4.3*
SMILES	IDE exosite FP
O=C(Cc1ccccc1)N1CC(=O)N2[C@H](CO)[C@H](c3ccc(C#Cc4ccccc4)cc3)[C@H]2C1	-1.3
Cc1ccccc1-c1ccc([C@@H]2[C@H](CO)N3CCCCN(C(=O)Nc4ccccc4)C[C@@H]23)cc1	-5*
CS(=O)(=O)N1CCCCN2[C@H](CO)[C@@H](c3ccc(C#Cc4ccccn4)cc3)[C@H]2C1	-1.8
CO[C@H](C(=O)N(C)C[C@H]1OCc2ccccc2-c2ccccc2C(=O)N([C@@H](C)CO)C[C@H]1C)c1ccccc1	-0.92
O=C(O)C[C@@H]1C[C@H]2c3cc(NC(=O)Cc4ccncc4)ccc3O[C@H]2[C@H](CO)O1	-0.54
C[C@H](CO)N1C[C@H](C)[C@H](CN(C)C(=O)C2CCOCC2)Oc2ncc(-c3cccc(C#N)c3)cc2C1=O	-0.37
COc1ccc(C#Cc2ccc([C@@H]3[C@@H](CO)N4C(=O)CN(C(=O)NC(C)C)C[C@@H]34)cc2)cc1	-0.36

Screening data as filed in PubChem BioAssay.
